Compounds with a hit are over-represented: about 1.7% of the library has one in this group of screens.
IDH1 R132H inh – blocks human mutant IDH1 R132H enzyme. AID 602179. Potency, µM (doses to about 76.6 µM), inactives show at the top dose activity change, negative = inhibition, usual class: inhibitors. IDH1-R132H enzyme, NADPH consumption, diaphorase/resazurin fluorescence. actives 0.093% (n = 390,000). O75874; note: % is set by controls: 0 for no effect and ±100 for the full control effect; nearly all actives have a fitted effect of over 65% in size
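IDH1-R132H (0.5 ug/mL) preincubated 30 min with compound, then NADPH (0.016 mM) and alpha-KG (2 mM) added; 80 min at RT, pH 7.5. Remaining NADPH coupled via diaphorase/resazurin to fluorescence (540/590 nm); concentration-response curves normalized to no-enzyme control.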
TrxR1 inh – inhibitors of rat thioredoxin reductase 1; recombinant rTrxR1, NADPH fluorescence consumption, selenite substrate; Potency, µM (top dose mostly 114 µM), inactives show at the top dose activity change, negative = inhibition, most hits filed as inhibitors; actives 1% (n = 390,000); note: % is set by controls: 0 for no effect and ±100 for the full control effect; nearly all actives have a fitted effect of over 65% in size
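Rat TrxR1 (90 nM in the dispensed reagent) was pre-reduced with 400 uM NADPH for 5 min at room temperature, then incubated with compound for 15 min. After 400 uM selenite was added, NADPH fluorescence (Ex 340/Em 450 nm) was followed for 8 min.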
Anesthetic bind – candidate novel general anesthetic via apoferritin binding; P02791; apoferritin/1-aminoanthracene competitive binding, fluorescence; Potency, µM (top dose mostly 77.5 µM), for inactives: top-dose activity change, negative = displacement, usual class: inhibitors; actives 0.074% (n = 350,000); AID 485281; note: % is set by controls: 0 for no effect and ±100 for the full control effect; nearly all actives have a fitted effect of over 20% in size
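In PBS, apoferritin at 10 uM is loaded with 1-AMA from a 50% saturated solution. After 10 min of compound exposure at ambient temperature, reduced 535 nm fluorescence indicates probe displacement.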
Glioma ERSR ind – induces the endoplasmic reticulum stress response in human glioma cells | Potency, µM, for the others: at the top dose activation, hits mostly activators | U87-MG GRP78 promoter luciferase reporter, 16 h | actives 0.02% (n = 420,000); note: series mostly up to about 76 µM; % of control where 0% means no effect; nearly all actives have a fitted effect of over 35% in size
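Stably transfected U87-MG glioma cells carrying a GRP78-based luciferase sensor; 16 h compound incubation. Luminescence end-point read 10 min after Bright-Glo addition at room temperature.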
TrxR1 substrate – rat thioredoxin reductase 1 substrate activity; purified TrxR1 substrate turnover, NADPH consumption readout; Potency, µM (titrated, usually from 114 µM), for the others: at the highest dose activity change, negative = substrate turnover; actives 0.01% (n = 390,000); AID 588456; note: % is set by controls: 0 for no effect and ±100 for the full control effect; nearly all actives have a fitted effect of over 50% in size
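Rat TrxR1, dispensed at 90 nM, was prereduced with 400 uM NADPH (final) for 5 min at ~22 deg C, then incubated with compound 15 min before 400 uM selenite. A first-read NADPH fluorescence drop versus no-compound background flagged substrates.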
12-LOX inh – ALOX12 (human) lipoxygenase inhibition; P18054; purified 12hLO, xylenol orange hydroperoxide absorbance; Potency, µM (doses to about 108 µM), for the others: at the highest dose activity change, negative = inhibition, most hits filed as inhibitors; actives 1.1% (n = 580,000); AID 1671190; note: % is set by controls: 0 for no effect and ±100 for the full control effect
Target sequence (P18054 whole entry, looked up): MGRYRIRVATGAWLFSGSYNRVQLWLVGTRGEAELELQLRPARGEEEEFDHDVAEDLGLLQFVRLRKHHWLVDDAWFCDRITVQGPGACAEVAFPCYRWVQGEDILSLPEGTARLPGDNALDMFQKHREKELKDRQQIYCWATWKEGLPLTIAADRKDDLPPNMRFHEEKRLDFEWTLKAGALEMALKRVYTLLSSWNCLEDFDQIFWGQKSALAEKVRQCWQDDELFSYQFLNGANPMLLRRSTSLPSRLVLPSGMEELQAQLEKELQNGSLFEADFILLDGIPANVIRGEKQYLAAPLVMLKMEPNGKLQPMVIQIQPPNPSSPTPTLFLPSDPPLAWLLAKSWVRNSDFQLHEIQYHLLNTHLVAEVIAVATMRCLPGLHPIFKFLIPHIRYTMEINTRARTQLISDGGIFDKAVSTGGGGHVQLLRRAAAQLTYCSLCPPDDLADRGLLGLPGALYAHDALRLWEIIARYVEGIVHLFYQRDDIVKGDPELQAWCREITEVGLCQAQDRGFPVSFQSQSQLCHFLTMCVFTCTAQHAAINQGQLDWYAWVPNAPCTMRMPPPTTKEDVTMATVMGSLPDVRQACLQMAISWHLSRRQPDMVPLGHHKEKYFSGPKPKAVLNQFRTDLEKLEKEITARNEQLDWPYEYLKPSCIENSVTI
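Hydroperoxide product was detected by ferrous iron/xylenol orange as the 573 to 405 nm absorbance ratio. Arachidonic acid at 40 uM (final) was turned over for 30 min at room temperature by 150 nM human 12hLO, pH 7.0 Hepes buffer, after 15 min compound preincubation.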
* hit, by the source's call; u = inconclusive; x = no result given; [ ] = dose if it differs, or a comment. Calls come from the whole dose curve; as a rule, active = well fitted curve in the direction sought with a large enough effect; inconclusive = small, poorly fitted or top-dose-only effect, or another doubt; inactive = no such curve, though single readings can be large; an effect the other way counts as inactive or inconclusive. Potency is the fitted concentration of half-maximal effect.

SMILES	IDH1 R132H inh	TrxR1 inh	Anesthetic bind	Glioma ERSR ind	TrxR1 substrate	12-LOX inh
Cc1cccc2[nH]c(CCNC(=O)C3[C@H]4CN(C5CCCC5)C[C@@H]34)nc12 (some centres undefined)	x	x	x	x	x	46%
Cc1ccc(C2C(C(=O)c3cc4ccccc4o3)=C(O)C(=O)N2CCN2CCOCC2)o1 (centres undefined)	-4%	22µM*	-9%	3%	-9%	u
CC(=O)NC1(C)CCN(Cc2cnc(-c3cccc(C(F)(F)F)c3)s2)CC1	x	x	x	x	x	28µM*
O=c1c2c(nc3cc(-c4ccccc4)[nH]n13)CN(S(=O)(=O)Cc1cccc(F)c1)CC2	x	x	x	x	x	2%
O=C(O)Cc1sc(N/N=C\c2ccncc2)nc1-c1ccccc1	-4%	3.2µM*	-24%	-1%	-8%	-5%
Cc1cc(C(=O)NCCC2=CCCCC2)c(C)o1	5%	32µM*	-13%	-2%	-7%	u
Cn1c(=O)c2c(ncn2CC(=O)NCC(C)(c2ccccc2)c2ccccc2)n(C)c1=O	x	x	x	x	x	-33%
CC1CCC(C)[S+]1c1cc(O)ccc1O (centres undefined)	x	x	x	x	x	10µM*
O=C(/C=C/c1ccc(O)cc1)c1ccc(NC2=C(N3CCCCC3)C(=O)c3ccccc3C2=O)cc1	6%	45µM*	-21%	8%	-10%	-26%
CCS(=O)(=O)N1CCN(S(=O)(=O)c2ccc3ccccc3c2)CC1	4%	20%	0%	2%	8%	76%
Cc1cccc(C(=O)NNC(=S)NC(=O)/C=C/c2cccs2)c1	x	x	x	x	x	35µM*
CC(=O)Nc1ccc(Nc2ccc(S(=O)(=O)C(F)(F)F)cc2[N+](=O)[O-])cc1	4%	-20%	-8%	-6%	-19%	7%
O=C(NCC1CC1)c1cccc(OC2CN(Cc3ccc(F)cc3F)C2)c1	x	x	x	x	x	25µM*
O=C(/C=C/c1ccco1)NC(=S)Nc1cccc([N+](=O)[O-])c1	8%	20µM*	-7%	-6%	-2%[57.1 µM]	40µM*
O=S(=O)(CCOc1ccccc1)c1nc2ccccc2[nH]1	1%	45µM*	-5%	-7%	0%	1%
CC(=O)Nc1ccc(CN2CCn3c(nn(-c4ccc(C(F)(F)F)cc4)c3=O)C2)cc1	x	x	x	x	x	2%[6.33 µM]
COc1ccc(C(=O)N/N=C/c2sc(=O)n(Cc3cccc(C(=O)O)c3)c2Cl)cc1	5%	79µM*	-8%	-2%	-16%	14%
Cc1ccccc1OCC(=O)N/N=C/c1ccc([N+](=O)[O-])o1	8%	u	-12%	-2%	-6%	-13%
CC(C)(C)NC(=O)/C(=C/c1ccco1)c1ccccc1	4%	-29%[57.1 µM]	-17%	-3%	5%[57.1 µM]	-105%
CCN(CC)CCCNC(=O)c1cc(Nc2ccc(OC)cc2)nc2ccccc12	-4%	2%[57.1 µM]	-10%	-5%	-2%[57.1 µM]	26%
COc1ccc(NC(=O)NC[C@H]2O[C@@H]3C[C@@H](CC(=O)NCc4nccn4C)O[C@@H]3[C@@H]2O)cc1	x	x	x	x	x	1%
N#Cc1cc2c([nH]c1=S)CCCC2	3%	-34%	-10%	-2%	-15%	14µM*
Cc1cc(N2CCCC2)nc2ccc(NC(=S)NCCCOC(C)C)cc12	-2%	45µM*	-14%	-4%	6%	-2%
COc1ccccc1-n1cc(-c2ccccc2)c2c(=S)nc[nH]c21	0%	23%	-10%	-2%	1%	45µM*
COCCn1c(COc2ccccc2-c2ccccc2)n[nH]c1=S	x	x	x	x	x	28µM*
SMILES	IDH1 R132H inh	TrxR1 inh	Anesthetic bind	Glioma ERSR ind	TrxR1 substrate	12-LOX inh
Cc1ccc(C)c(NC(=O)CCCN2C(=O)C(c3ccccc3)Oc3cccnc32)c1 (centres undefined)	-1%	9%	45%	-1%	-3%	-35%
Nc1cccc2c1C(=O)N(CC(=O)NC13CC4CC(CC(C4)C1)C3)C2=O	13%	40%	172%	-3%	15%	u
Cc1cc(C)nc(SCC(=O)Oc2ccc3oc(=O)cc(C)c3c2)n1	6%	1µM*	-4%	-4%	10%[57.1 µM]	0%
Cc1ccc(S(=O)(=O)c2nc(Cc3ccccc3)oc2N2CCOCC2)cc1	2%	4.5µM*	x	-1%	9%	u
C/C(=N\Nc1ccc([N+](=O)[O-])cc1)c1ccc(N)cc1	10%	u	6%	0%	-21%	u
CN(CCOC(=O)CCCc1ccccc1)C1CN(Cc2cn(Cc3ccccc3F)nn2)S(=O)(=O)C1 (centres undefined)	x	x	x	x	x	-7%
OC(COc1ccccc1CNCCc1ccccc1)CN1CCSCC1 (centres undefined)	x	x	x	x	x	-10%
CC(=O)Nc1cccc(NC(=O)c2cc(=O)[nH]c3ccccc23)c1	x	x	x	x	x	-38%
Clc1ccc(N2CCN(Cc3ccco3)CC2)cc1	0%	12%[57.1 µM]	-13%	-2%	7%[57.1 µM]	0.63µM*
COc1ccc(C2CC(=O)C(CS(=O)(=O)c3ccccc3)C(=O)C2)cc1 (centres undefined)	5%	-73%	32µM*	-2%	4%[57.1 µM]	-20%
Cc1ccc(C(=O)/C=C/c2cc(Br)c(O)c(Br)c2)cc1	x	x	x	x	x	28µM*
CCC(=O)N(CCC(c1ccccc1)c1ccc2c(c1)OCO2)Cc1ccc(OC(C)C)cc1 (centres undefined)	-3%	18%	50%	-3%	0%	u
O=S(=O)(Nc1ccc2c(c1)CCC2)c1cccs1	-2%	9%	11µM*	7%	-5%	-5%
O=C(COC(=O)Cc1cccs1)Nc1ccccc1	-4%	1%[57.1 µM]	-13%	1%	14%[57.1 µM]	14%
O=C1C=CC(=Nc2ccc(F)cc2)O1	-3%	7.1µM*	x	-6%	1%	-4%
CCOC(=O)C1CCN(c2ncnc3c2nnn3C)CC1	-20%	5%[57.1 µM]	15%	-3%	-3%[57.1 µM]	u
CNC(=S)N/N=C/c1cccc(OCc2ccccc2F)c1	11%	16%[57.1 µM]	7%	0%	13%[57.1 µM]	u
CC(NC(=O)Cn1nc(-c2ccccc2)c2ccccc2c1=O)c1ccccc1 (centres undefined)	-5%	-3%[57.1 µM]	14µM*	12%	-4%[57.1 µM]	-10%
COc1ccc(C2=CC(=O)N(Nc3ccccc3)C2=O)cc1	-5%	u	u	-13%	-4%[57.1 µM]	u
CCOC(=O)NC1(Nc2ccc(C)cc2)Oc2ccccc2O1	2%	u	u	9%	-5%	u
COc1ccccc1-c1cncnc1-n1ccnc1	x	x	4%	-2%	x	25µM*
CS(=O)(=O)c1ccc(OCC2(CNC3CCC3)C[C@@H](O)[C@@H](O)C2)cc1 (some centres undefined)	x	x	x	x	x	22%[176 µM]
Cc1cccc(CNC(=O)c2ccc(-c3nnc4ccc(NC(=O)C5CCC5)cn34)cc2)c1	x	x	x	x	x	0%
COc1ccc(/C=C2/C(=O)N(c3nc4ccccc4s3)N=C2CSc2ccc(Cl)cc2)cc1	7%	-12%	-7%	2%	5%	5µM*
CCn1nccc1C(=O)N1CCC2(CC1)NC(=O)N(c1ccccc1)N2	x	x	x	x	x	5.6µM*
COc1ccc(-c2cn3c(n2)CO[C@@H](CNS(=O)(=O)c2ccc(C)cc2)C3)cc1	x	x	x	x	x	-34%[176 µM]

Bioassay records: PubChem, National Center for Advancing Translational Sciences (NCATS)
